ChEMBL document CHEMBL3988442, “University of Dundee, Small-Polar-MMV Screening Library” (2021)
Among all 48,000 compounds or so, about 13,000 (27%) showed an effect of 50% or more. Some of the results follow.

Each molecule was assayed on Wolbachia pipientis (assay: Anti-Wolbachia Cell-Based Screen). Conditions: 5 µM.
Format: functional
Set-up: scale not given: in the data most compounds retested in dose-response had high values

Row | SMILES | Percent Effect [%]
1 | O=C(O)C(F)(F)F.O=C(O)C(F)(F)F.c1ccc(O[C@@H]2CN(Cc3nccs3)[C@@H]3CCCO[C@@H]32)nc1 | -2.827
2 | CC(C)(C)n1ncc2c1NC(=O)CSC2c1ccc2c(c1)OCCO2 (configuration not stated) | 117.6
3 | O=C(NC[C@H]1C[C@@H]2CCN1C[C@@H]2CN1CCCC1)c1ccco1 | 7.038
4 | c1cc(CN2CCN(Cc3ccon3)C3(CCCCC3)C2)no1 | -15.56
5 | COc1cc(N2CC[C@@H]3[C@@H](CC2)OCCN3CC2CC2)ncn1 | 103
6 | Cc1noc([C@@H]2C[C@H]3CN(Cc4cc(C)on4)C[C@H]3O2)n1.O=C(O)C(F)(F)F | 5.383
7 | O=C(N1CCCO1)[C@@]12CCO[C@@H]1CCN(Cc1ccccn1)C2.O=C(O)C(F)(F)F.O=C(O)C(F)(F)F | 114.4
8 | Cl.O=C(NCC1CCC2(CCNCC2)O1)C1CC1 (configuration not stated) | -17.62
9 | Cc1nc(CC(=O)N(C)C2CCCN(CCc3ccccc3)C2)cs1 (configuration not stated) | 10.74
10 | O=C1CO[C@H]2CN(C3CCOCC3)C[C@H]2N1Cc1ccncc1 | -21.59
11 | Cc1nc(COC[C@@H]2CC[C@H]3NCC[C@H]3O2)cs1.Cl.Cl | 12.23
12 | Oc1ccc(N2CCN(Cc3ccc(F)cc3Br)CC2)cc1 | 1.788
13 | Cc1nnc([C@@H]2C[C@H]3CN(C4CCC4)C[C@H]3O2)[nH]1.O=C(O)C(F)(F)F | 6.797
14 | Cn1ncc2c(N3CCCC4(CCNC4)C3)nc(C(C)(C)C)nc21 (configuration not stated) | 8.536
15 | CC(C)C(=O)N1C[C@H]2CCCN[C@H]2C1.Cl | -7.068
16 | CCc1nc(CN2CCN(C(=O)Cc3c(C)noc3C)CC2)cs1 | 0.6841
17 | CCN1C[C@@H]2CN(c3cc(OC)ncn3)CCC[C@]2(C(=O)O)C1.O=C(O)C(F)(F)F | -1.589
18 | CNC(=O)[C@H]1C[C@@H]2CN(C(=O)c3cncc(C)c3)C[C@@H]2N1C | -44.11
19 | Cc1oc(-c2ccco2)nc1CC(=O)N1CCN(CC(C)O)CC1 (configuration not stated) | 16.55
20 | CO[C@@H]1CCN(c2ncc(F)cn2)[C@@H]2CN(CC3CC3)C[C@@H]21 | 9.085
21 | CN1CCCCC1c1ccc(-n2ccnc2)nc1 (configuration not stated) | 128
22 | CCN(CC)C[C@H]1CN2CC[C@H]1C[C@@H]2CNC(=O)Nc1ccsc1 | 12.78
23 | Cn1ccnc1CN1CC[C@H]2CO[C@H](CNc3ncccn3)[C@H]2C1.O=C(O)C(F)(F)F.O=C(O)C(F)(F)F.O=C(O)C(F)(F)F | 100.8
24 | Cc1cccc(CN2CCN3C(=O)NC[C@H]3C2)n1 | -6.805
25 | CC(C)N(C)Cc1cncc2c1CCN(Cc1cccs1)C2.Cl.Cl.Cl | 94.28
26 | N#Cc1ccc(NC2CCN(c3ncccn3)CC2)cc1C(F)(F)F | -29.96

Row | SMILES | Percent Effect [%]
27 | CCOCC(=O)NC(C)Cc1ccccc1Br (configuration not stated) | -9.65
28 | Cc1cccc(C)c1NC(=O)CNC(C)Cc1ccsc1 (configuration not stated) | -3.648
29 | CN(C)CCN1C(=O)C2(CCN(CC3CC3)CC2)c2ccccc21.O=C(O)C(F)(F)F.O=C(O)C(F)(F)F | 113.1
30 | Cn1ncc2c(N3CCCN4CCC[C@H]4C3)nc(C(C)(C)C)nc21 | 135.6
31 | O=C(O)C(F)(F)F.O=C(O)C(F)(F)F.O=C(O)C(F)(F)F.c1ccc(CO[C@@H]2CN(Cc3cccnc3)[C@@H]3COC[C@@H]32)nc1 | 110.7
32 | CC1C(=O)Nc2cccnc2N1S(=O)(=O)c1ccc(C#N)c(Cl)c1 (configuration not stated) | 12.36
33 | CC(C)n1[nH]c(=O)c2c1NC(=O)CSC2c1ccc(OCC(N)=O)cc1 (configuration not stated) | 116.2
34 | O=C(c1cccnc1)N1CCO[C@@H]2CNC[C@@H]21 | 100.8
35 | Nc1ncccc1CN1C[C@H]2OC(=O)N(Cc3ccccn3)[C@H]2C1 | 0.5145
36 | COCC1CC2(CCN(CC3CC3)CC2)CN1Cc1ccccn1.O=C(O)C(F)(F)F.O=C(O)C(F)(F)F (configuration not stated) | 83.44
37 | CC(C)N1CCO[C@H]2CN(C(=O)Cc3cccs3)C[C@H]21.O=C(O)C(F)(F)F | 10.95
38 | CC(C)COC(=O)N1CCC2(CCNC2)C1.Cl (configuration not stated) | -11.51
39 | NC(=O)CN1CCCN(C(=O)Cc2ccc3ccccc3c2)CC1 | -1.177
40 | CCCN1CCN(C(=O)c2cnccc2C)[C@H]2CS(=O)(=O)C[C@H]21 | -10.68
41 | CN1CCN(C[C@@H]2OC[C@H]3CN(Cc4ccncc4)CC[C@H]32)CC1 | 117.8
42 | CN(C(=O)Cc1ccn(C)c1)C1CCCN(C2Cc3ccccc3C2)C1 (configuration not stated) | -11.39
43 | O=C(c1nc(=O)[nH]c2ccccc12)N1CCCC2(CCNC2)C1 (configuration not stated) | 12.22
44 | c1cc(CN2CCSC3(CCCCC3)C2)no1 | -28.1
45 | CC(C)N1CCO[C@H]2CN(Cc3cc[nH]n3)C[C@H]21.O=C(O)C(F)(F)F.O=C(O)C(F)(F)F | 92.97
46 | Cc1ncc2c(c1C(=O)O)CCN(c1ncc(F)cn1)C2.O=C(O)C(F)(F)F | -15.02
47 | OC[C@@H]1[C@H]2CN(c3ccccn3)CCN2C[C@H]1c1ccccc1 | 110.4
48 | CCOCc1nc2c(c(N3CCN4CCCC4C3)n1)CCNCC2 (configuration not stated) | 3.786
49 | CN1CCO[C@H]2CN(C(=O)c3ccncc3F)C[C@H]21.O=C(O)C(F)(F)F | -9.265
50 | Cn1nc(-c2ccccc2)cc1[C@H]1CN2CC[C@H]1C[C@@H]2CNS(C)(=O)=O | 1.19
51 | COCCN1C[C@H]2[C@@H](C1)N(C(=O)COc1ccccc1)CC[C@H]2OC | 0.3223
52 | CC(C)(C)c1n[nH]c(C2CN(CC3CCC3)CCO2)n1 (configuration not stated) | 7.516
